Source: PubChem BioAssay (EPA / NIEHS)
Active and inactive are the calls of the source. The calls were made as follows: active = hit-call score of the fitted dose curve at least 0.9, where 1 is the maximum; inactive = score below 0.9.

What follows are molecules tested on Interleukin-8 (IL8), CXCL8 (gene 3576) (assay: BSK_LPS_IL8: BioMAP Diversity Plus: LPS Assay for Interleukin-8 (IL8) Biomarker Activity (AID 2283078)). Conditions: primary human HUVEC with PBMC; actives raise or lower the signal.
Protocol: BSK_LPS is a cell-based, multiplexed-readout assay that uses umbilical vein endothelium and peripheral blood mononuclear cells, a human vascular primary cell co-culture, with measurements taken at 24 hours after chemical dosing in a 96-well plate.BSK_LPS_IL8 is an assay component measured in the BSK_LPS assay. It measures IL-8 antibody related to regulation of gene expression using ELISA technology.Data from the assay component BSK_LPS_IL8 was analyzed into 1 assay endpoint. This assay endpoint, BSK_LPS_IL8, was analyzed with bidirectional fitting relative to DMSO as the negative control and baseline of activity. Using a type of binding reporter, gain or loss-of-signal activity can be used to understand changes in the signaling as they relate to the gene CXCL8. Furthermore, this assay endpoint can be referred to as a primary readout, because this assay has produced multiple assay endpoints where this one serves a signaling function. To generalize the intended target to other relatable targets, this assay endpoint is annotated to the cytokine intended target family, where the subfamily is interleukins.
The levels of cell surface (or secreted, indicated by the prefix "s") biomarker endpoints were measured by ELISA. Overt cytotoxicity to cells in confluent adherent cultures (all systems other than the BT system) was assessed by measuring total protein levels using sulforhodamine B (SRB) staining in parallel cultures at the time of biomarker measurements, indicated as SRB endpoints. For proliferation assays for adherent cell types, individual cell types are cultured at sub-confluence and relative cell numbers quantified by SRB staining at time points optimized for each system (48 h: 3C and CASM3C systems; 72 h: BT and HDF3CGF systems; 96 h: SAg system). SRB was performed by staining cells with 0.1% SRB after fixation with 10% TCA and reading wells at 560 nm.Viability and proliferation of PBMC (T cells) was quantified by Alamar Blue reduction for the SAg and BT systems. For PBMC viability (referred to as PBMC Cytotoxicity within the assay endpoint names), cells were plated (75,000/well in a 96-well plate) and then chemical samples added for 1 h before addition of activators, SEB and TSST-1 (20 ng/mL final concentration each). Cells were incubated for 90 h. Then, Alamar Blue (20 uL/well) (Invitrogen, Cat DAL1100) was added for 6 h, and the plates were read with a fluorescence microplate reader at 546/580 nm (excitation/emission). For PBMC proliferation, cells were plated and activated as above but incubated for only 16 h prior to addition of Alamar Blue. Plates were read after 6 h.

Row | Structure (SMILES) | outcome | AC50
1 | COC(=O)c1ccc(I)cc1S(=O)(=O)NC(=O)Nc1nc(C)nc(OC)n1 | inactive | –
2 | CCN(CC)C(=O)c1cccc(C)c1 | inactive | –
3 | CCOC(=O)NCCOc1ccc(Oc2ccccc2)cc1 | inactive | –
4 | O=C(O)C1(C(=O)Nc2ccc(Cl)cc2Cl)CC1 | inactive | –
5 | c1ccc2[nH]c(-c3cscn3)nc2c1 | inactive | –
6 | O=C(c1ccccc1)C1CCCCC1 | inactive | –
7 | CCCN(CCC)c1c([N+](=O)[O-])cc(C(F)(F)F)c(N)c1[N+](=O)[O-] | inactive | –
8 | COC(=O)c1c(Cl)nn(C)c1S(=O)(=O)NC(=O)Nc1nc(OC)cc(OC)n1 | inactive | –
9 | CSC(=O)c1cccc2nnsc12 | inactive | –
10 | S=C(S)NCCNC(=S)S.[Mn+2].[S-]C([S-])=NCCN=C([S-])[S-].[Zn+2] | inactive | –
11 | CC(=O)S[C@@H]1CC2=CC(=O)CC[C@]2(C)[C@H]2CC[C@@]3(C)[C@@H](CC[C@@]34CCC(=O)O4)[C@H]12 | – | 15.9 µM (active)
12 | COCCO | inactive | –
13 | COC(=O)c1ccccc1C(=O)O | inactive | –
14 | CCCCC(CC)CN1C(=O)C2C3C=CC(C3)C2C1=O (stereo not given) | inactive | –
15 | COc1c(Cl)ccc(Cl)c1C(=O)O | inactive | –
16 | O=C(Nc1ccc([N+](=O)[O-])cc1Cl)c1cc(Cl)ccc1O | – | 0.47 µM (active)
17 | CCSC(=O)N(CC(C)C)CC(C)C | inactive | –
18 | C#C[C@]1(O)CC[C@H]2[C@@H]3CCC4=CC(=O)CC[C@@H]4[C@H]3CC[C@@]21CC | inactive | –
19 | C=CCOC(Cn1ccnc1)c1ccc(Cl)cc1Cl (stereo not given) | inactive | –
20 | CCCN(CCC)C(=O)SCC | inactive | –

Row | Structure (SMILES) | outcome | AC50
21 | Oc1ccc(C(c2ccc(O)cc2)C(Cl)(Cl)Cl)cc1 | – | 14.9 µM (active)
22 | COC(=O)c1cccc(C)c1S(=O)(=O)NC(=O)Nc1nc(OCC(F)(F)F)nc(N(C)C)n1 | inactive | –
23 | CCCCOCCOCCOCc1cc2c(cc1CCC)OCO2 | – | 13.3 µM (active)
24 | COC(=O)c1ccccc1S(=O)(=O)NC(=O)Nc1nc(OC(F)F)cc(OC(F)F)n1 | inactive | –
25 | OB(O)O | inactive | –
26 | S=C([S-])NCCNC(=S)[S-].[Mn+2] | inactive | –
27 | CC1(C)C(C=C(Cl)Cl)C1C(=O)OCc1cccc(Oc2ccccc2)c1 (stereo not given) | – | 10 µM (active)
28 | CCOC(=O)C(C)Oc1ccc(Oc2cnc3cc(Cl)ccc3n2)cc1 (stereo not given) | inactive | –
29 | C#CCOC(=O)[C@@H](C)Oc1ccc(Oc2ncc(Cl)cc2F)cc1 | inactive | –
30 | c1ccc(Nc2ccccc2)cc1 | inactive | –
31 | CCC(O)=C1C(=O)CC(C(=O)O)CC1=O (stereo not given) | inactive | –
32 | CCCCOC(=O)[C@@H](C)Oc1ccc(Oc2ccc(C(F)(F)F)cn2)cc1 | inactive | –
33 | COc1nc(C)nc(NC(=O)NS(=O)(=O)c2ccccc2OCCCl)n1 | inactive | –
34 | N[C@@H](Cc1cc(I)c(Oc2ccc(O)c(I)c2)c(I)c1)C(=O)O | inactive | –
35 | CC(C)(c1ccc(O)cc1)c1ccc(O)cc1 | inactive | –
36 | CCCOC(=O)c1ccc(C(=O)OCCC)nc1 | inactive | –
37 | CCCOC(=O)NCCCN(C)C | inactive | –
38 | CCCCC(CC)COC(=O)c1ccccc1C(=O)O (stereo not given) | inactive | –
39 | COC(=O)c1ccc(CNS(C)(=O)=O)cc1S(=O)(=O)NC(=O)Nc1nc(OC)cc(OC)n1 | inactive | –
40 | CC(=O)[C@H]1CC[C@H]2[C@@H]3CCC4=CC(=O)CC[C@]4(C)[C@H]3CC[C@]12C | – | 20 µM (active)
